Experimental data: PubChem BioAssay
The source made the active and inactive calls. Unless noted, no stated cut-off is given here; in the data, active means inhibition above about 28%; inactive means the rest.

Tests used:
[1] = StAR promoter reporter inhibitors, counter-screen for LRH-1 inverse agonist project, cell-based, luminescence, high throughput (AID 651611); settings: StAR promoter luciferase reporter counterscreen, at 3.6 µM, active compounds read high
[2] = molecular target: Nuclear receptor subfamily 5 group A member 2 (Homo sapiens) (UniProt O00482); experiment: NR5A2 activity suppression in reporter cells – cell-based, luminescence, confirmation (AID 651613; in the data active means inhibition above about 42%;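 further: HEK293T cells co-transfected with LRH-1 and StAR promoter luciferase reporter; 0% = vehicle wells and 100% = parental cells lacking receptor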); settings: cell-based LRH-1 luciferase reporter, inverse agonism; at 3.6 µM; active compounds read high
[3] = molecular target: Steroidogenic factor 1 (Homo sapiens) (UniProt Q13285); experiment: inverse agonism at SF1 nuclear receptor – cell-based, luminescence, high throughput, counter-screen for LRH-1 inverse agonist project (AID 651614; in the data active means inhibition above about 44%;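 further: cells cotransfected with StAR promoter reporter and SF1 expression vector; 0% = vehicle on cells with receptor and 100% = vehicle on cells lacking receptor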); settings: cell-based SF1 luciferase reporter, at 3.6 µM, active compounds read high
[4] = compounds suppressing VP16-driven luciferase signal – cell-based, luminescence, high throughput, counter-screen for LRH-1 inverse agonist project (AID 651615; in the data active means inhibition above about 33%); settings: Gal4-VP16 luciferase reporter cells, at 3.6 µM, active compounds read high
[5] = test system: transactivating tegument protein VP16 (Human herpesvirus 1); experiment: compounds suppressing VP16-driven luciferase signal – cell-based, luminescence, single concentration, counter-screen for SRC2 inhibitor project (AID 652007; in the data active means inhibition above about 36%); settings: cell-based VP16 transactivation luciferase reporter, at 8.9 µM, active compounds read high
[6] = molecular target: Nuclear receptor coactivator 2 (Homo sapiens) (UniProt Q15596); experiment: inhibition of GAL4-SRC2 driven luciferase expression – cell-based, luminescence, HEK293, triplicate, confirmation (AID 652008;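 active means mean inhibition above 46.5%, the solvent-only control mean plus 3 SD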;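 further: 0% = DMSO-treated cells and 100% = Gossypol at 36 µM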); settings: HEK293 GAL4-SRC2 luciferase reporter, at 8.9 µM, active compounds read high
Nuclear receptor coactivator 2 (Homo sapiens), sequence (Q15596 whole entry, looked up, the tested form may be a part): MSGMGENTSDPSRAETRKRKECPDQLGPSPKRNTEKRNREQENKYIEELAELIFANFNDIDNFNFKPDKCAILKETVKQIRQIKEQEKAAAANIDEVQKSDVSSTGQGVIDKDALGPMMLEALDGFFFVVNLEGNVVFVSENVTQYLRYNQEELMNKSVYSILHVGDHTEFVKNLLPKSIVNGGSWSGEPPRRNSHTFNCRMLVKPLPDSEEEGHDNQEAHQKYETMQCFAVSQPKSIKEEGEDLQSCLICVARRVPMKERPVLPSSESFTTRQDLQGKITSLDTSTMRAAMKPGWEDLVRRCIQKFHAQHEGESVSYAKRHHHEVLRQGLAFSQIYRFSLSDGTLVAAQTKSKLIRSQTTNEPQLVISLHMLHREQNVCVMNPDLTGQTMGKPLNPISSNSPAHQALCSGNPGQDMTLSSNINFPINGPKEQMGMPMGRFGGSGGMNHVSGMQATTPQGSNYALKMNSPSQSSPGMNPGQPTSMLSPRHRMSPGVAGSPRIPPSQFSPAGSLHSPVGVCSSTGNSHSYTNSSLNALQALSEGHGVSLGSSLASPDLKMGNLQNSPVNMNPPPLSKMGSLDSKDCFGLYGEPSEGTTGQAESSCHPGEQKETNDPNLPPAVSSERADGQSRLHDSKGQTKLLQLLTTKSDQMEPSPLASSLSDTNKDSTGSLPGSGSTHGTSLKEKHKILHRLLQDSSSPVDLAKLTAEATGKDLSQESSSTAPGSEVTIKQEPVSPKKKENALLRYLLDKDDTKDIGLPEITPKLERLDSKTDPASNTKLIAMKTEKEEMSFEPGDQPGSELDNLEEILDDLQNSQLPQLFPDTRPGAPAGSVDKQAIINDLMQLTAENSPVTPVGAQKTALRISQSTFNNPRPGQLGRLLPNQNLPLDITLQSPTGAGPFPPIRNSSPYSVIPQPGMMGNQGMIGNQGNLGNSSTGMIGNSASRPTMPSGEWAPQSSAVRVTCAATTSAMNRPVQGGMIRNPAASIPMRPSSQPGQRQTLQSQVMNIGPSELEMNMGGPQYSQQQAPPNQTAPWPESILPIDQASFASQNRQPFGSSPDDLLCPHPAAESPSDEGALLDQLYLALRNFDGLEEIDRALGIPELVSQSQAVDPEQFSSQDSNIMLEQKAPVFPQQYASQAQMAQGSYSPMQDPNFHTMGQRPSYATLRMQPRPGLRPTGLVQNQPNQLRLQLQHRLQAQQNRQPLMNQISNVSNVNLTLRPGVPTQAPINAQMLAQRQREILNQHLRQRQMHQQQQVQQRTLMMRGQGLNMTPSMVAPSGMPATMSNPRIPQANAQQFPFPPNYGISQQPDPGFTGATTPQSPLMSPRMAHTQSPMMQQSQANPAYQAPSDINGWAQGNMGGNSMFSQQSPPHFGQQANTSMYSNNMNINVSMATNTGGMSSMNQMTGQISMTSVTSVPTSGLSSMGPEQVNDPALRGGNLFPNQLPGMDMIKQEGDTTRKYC

Nuclear receptor subfamily 5 group A member 2 (Homo sapiens), sequence (O00482 whole entry, looked up): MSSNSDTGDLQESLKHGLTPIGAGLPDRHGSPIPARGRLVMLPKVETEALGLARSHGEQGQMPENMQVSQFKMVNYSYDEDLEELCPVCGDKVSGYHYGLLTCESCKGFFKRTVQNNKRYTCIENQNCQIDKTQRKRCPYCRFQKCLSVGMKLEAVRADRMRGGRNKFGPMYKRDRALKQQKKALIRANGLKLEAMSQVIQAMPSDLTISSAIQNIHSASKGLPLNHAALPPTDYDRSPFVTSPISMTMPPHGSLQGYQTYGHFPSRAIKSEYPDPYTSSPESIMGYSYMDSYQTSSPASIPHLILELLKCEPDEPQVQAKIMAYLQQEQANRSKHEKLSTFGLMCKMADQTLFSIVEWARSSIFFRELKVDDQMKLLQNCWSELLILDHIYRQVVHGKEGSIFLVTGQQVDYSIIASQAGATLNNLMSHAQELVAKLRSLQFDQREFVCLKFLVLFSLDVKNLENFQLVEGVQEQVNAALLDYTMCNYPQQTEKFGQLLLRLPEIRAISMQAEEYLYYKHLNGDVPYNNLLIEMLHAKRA
Steroidogenic factor 1 (Homo sapiens), sequence (Q13285 whole entry, looked up, the tested form may be a part): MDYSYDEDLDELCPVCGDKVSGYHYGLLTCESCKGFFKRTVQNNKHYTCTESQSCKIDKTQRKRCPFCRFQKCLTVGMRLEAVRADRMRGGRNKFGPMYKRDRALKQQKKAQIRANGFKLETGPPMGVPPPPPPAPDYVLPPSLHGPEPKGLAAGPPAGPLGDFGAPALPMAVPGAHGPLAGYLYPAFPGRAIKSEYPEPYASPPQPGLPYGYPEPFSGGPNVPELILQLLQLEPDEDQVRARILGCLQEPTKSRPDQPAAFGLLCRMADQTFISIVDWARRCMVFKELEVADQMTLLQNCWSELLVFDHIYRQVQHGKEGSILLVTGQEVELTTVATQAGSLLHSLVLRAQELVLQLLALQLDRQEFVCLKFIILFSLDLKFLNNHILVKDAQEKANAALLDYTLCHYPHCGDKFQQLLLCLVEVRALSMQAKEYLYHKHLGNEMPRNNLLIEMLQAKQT

| SMILES | inhibition [1] | inhibition [2] | inhibition [3] | inhibition [4] | inhibition [5] | inhibition [6] |
| --- | --- | --- | --- | --- | --- | --- |
| C#Cc1cccc(Nc2nc(NCCOC)nc3ccsc23)c1 | 26.9% (inactive) | 47.1% (active) | 57.4% (active) | 5.35% (inactive) |  |  |
| CNC(=S)N/N=C/c1cn(Cc2ccc(C)cc2)c2ccccc12 | 2.35% (inactive) | 46.9% (active) | 46.8% (active) | 1.56% (inactive) |  |  |
| OC1(c2ccc(OC(F)F)cc2)CSC(=Nc2cccnc2)N1C1CC1 (centres undefined) | 11.3% (inactive) | 43.3% (active) | 48.8% (active) | 40% (active) |  |  |
| O=C1C(Cl)=C(N2CCOCC2)C(=O)N1c1ccc(Br)cc1 | 12.1% (inactive) | 53.2% (active) | 50.8% (active) | 4.3% (inactive) |  |  |
| C#Cc1ccc(NC(=O)C2(C)CCN2C(=O)Cc2ccc(C(C)(C)C)cc2)cc1 (centres undefined) | 4% (inactive) | 48% (active) | 39% (inactive) | 43.9% (active) |  |  |
| O=C(Nc1ccccc1C(=O)NC1CC1)c1ccc([N+](=O)[O-])o1 | 22.3% (inactive) | 62.9% (active) | 65.1% (active) | -5.35% (inactive) |  |  |
| Cc1cc(C(=O)CSc2nnnn2C)c(C)n1CCc1ccc(F)cc1 | 5.26% (inactive) | 49.4% (active) | 48% (active) | -3.7% (inactive) |  |  |
| CC1C/C(=C/c2ccncc2)C(=O)/C(=C/c2ccncc2)C1 (centres undefined) | 17.3% (inactive) | 73.6% (active) | 84.2% (active) | 72.9% (active) | 93.7% (active) | 90.8% (active) |
| CCOc1ccc(NC(=O)Cn2cc(C(C)=O)c3ccccc32)cc1 | 22.7% (inactive) | 78.3% (active) | 73.8% (active) | 41.9% (active) |  |  |
| Cc1ccc(NC(=O)CSc2nnc([C@@H]3CCCN3C(=O)OC(C)(C)C)o2)c(C)c1 | 13.8% (inactive) | 58% (active) | 54.5% (active) | -1.31% (inactive) |  |  |
| CC(=O)N(/N=C/c1ccc([N+](=O)[O-])o1)c1nc2ccccc2c(=O)n1-c1ccccc1 | 19.4% (inactive) | 69% (active) | 55.2% (active) | 2.37% (inactive) |  |  |
| O=C(c1ccc(Oc2ccc([N+](=O)[O-])cc2Cl)cc1)N1CCCC1 | 6.61% (inactive) | 46.2% (active) | 58.9% (active) | 4.32% (inactive) |  |  |
| C=CCNC(=S)N/N=C(\C)c1ccccn1 | 89.3% (active) | 95.5% (active) | 88.6% (active) | 54.8% (active) |  |  |
| O=C1C=CC2(C=C1)O[C@H](Cc1ccccc1)[C@@H](Cc1ccccc1)O2 | 37% (active) | 83.4% (active) | 73.2% (active) | 72.5% (active) | 94.4% (active) | 63.8% (active) |
| COc1cc([N+](=O)[O-])ccc1NC(=O)Cn1ccsc1=N | 4.07% (inactive) | 59.9% (active) | 57.6% (active) | -3.33% (inactive) |  |  |
| CC(Nc1ncnc2ccccc12)c1ccccc1 (centres undefined) | 20.9% (inactive) | 60.2% (active) | 67.9% (active) | 53.7% (active) |  |  |
| Cc1scc(C(=O)N/N=C/c2ccc([N+](=O)[O-])o2)c1C | 42.8% (active) | 76.3% (active) | 73.5% (active) | 25.1% (inactive) | 62.4% (active) | 68% (active) |
| O=C(COC(=O)CCN1C(=O)C2CC=CCC2C1=O)NCCc1ccccc1 (centres undefined) | 11.9% (inactive) | 40.1% (inactive) | 44.8% (active) | 3.03% (inactive) |  |  |
| O=C(COc1cccc2c1CCNC2=O)Nc1cccc(C(F)(F)F)c1 | 5.78% (inactive) | 52.5% (active) | 29.9% (inactive) | -20.7% (inactive) |  |  |
| CC(=O)Nc1cc(-c2cccnc2)cn2c(-c3ccc(F)cc3)cnc12 | 9.06% (inactive) | 51.7% (active) | 40.5% (inactive) | 0.11% (inactive) |  |  |
| Cc1onc(-c2c(F)cccc2Cl)c1C(=O)c1ccccc1O | 7.24% (inactive) | 51.3% (active) | 49.1% (active) | -0.7% (inactive) |  |  |
| N#Cc1c2c(c(NCCOCCO)n3c1nc1ccccc13)CCCC2 | 4.14% (inactive) | 40.5% (inactive) | 31.7% (inactive) | -0.15% (inactive) |  |  |
| Cc1cc(C)c(C#N)c(Sc2nc(C)c([N+](=O)[O-])c(C)c2C#N)n1 | 3.51% (inactive) | 10.9% (inactive) | 9.59% (inactive) | 20.6% (inactive) | 12.9% (inactive) | 25.4% (inactive) |
| COc1ccc(OC)c(NC(=S)NCc2cccnc2)c1 | 1.82% (inactive) | 35.9% (inactive) | 33.3% (inactive) | 0.37% (inactive) |  |  |
